Sampled rows, rich in hits. Any-hit rate of the full collection: about 11%.
Pf growth 96h = inhibits malaria parasite growth, 96 h; P. falciparum luciferase reporter growth, 96 h; Potency, µM (highest dose often 28.7 µM), inactives show top-dose activity change, negative = inhibition, usual class: inhibitors; hit rate 6.9% among 320,000; AID 504834; note: % is set by controls: 0 for no effect and ±100 for the full control effect
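Cell-based qHTS: luciferase-tagged P. falciparum in erythrocytes (2% hematocrit, 0.05% parasitemia final) incubated with compounds for 96 hours, 37 C, 5% CO2; luciferase detection reagent then added and luminescence measured.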
Pf growth 48h = P. falciparum growth inhibition at 48 hours (one generation) | Potency, µM (series often up to 28.7 µM), inactives show top-dose activity change, negative = inhibition, most hits filed as inhibitors | AID 504832 | P. falciparum luciferase growth in erythrocytes, 48 h | hit rate 5.9% among 310,000; note: % is set by controls: 0 for no effect and ±100 for the full control effect
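Here the parasites carry a stable luciferase gene and grow inside erythrocytes in Albumax-based RPMI medium with compound for one erythrocytic cycle. Activity is scored as loss of luminescent signal.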
Vaccinia Venus = inhibitors of vaccinia virus (Venus reporter); Vaccinia virus Venus reporter expression, fluorescence; Potency, µM (titrated, usually from 36.5 µM), inactives show at the highest dose activity change, negative = inhibition, usual class: inhibitors; hit rate 0.46% among 330,000; AID 720580; calls by dose curve; tested in A549 cells; note: % is set by controls: 0 for no effect and ±100 for the full control effect; nearly all actives have a fitted effect of over 30% in size
HCV inh = blocks hepatitis C virus | Huh7.5.1 HCVcc-Cre infection, luciferase reporter, 44 h | Potency, µM (doses to about 41.8 µM), without a hit: at the top dose activity change, negative = inhibition, hits mostly inhibitors | hit rate 3.4% among 340,000 | AID 651820; note: % is set by controls: 0 for no effect and ±100 for the full control effect
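A cell-based infection assay in which seeded cells (1,000 per well) receive test compound after 4 h, are inoculated with HCVcc-Cre at approximately 0.5 moi, and are incubated 44 h before luminescence detection.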
VACV mCherry inh = vaccinia inhibition (mCherry reporter); Potency, µM (titrated, usually from 36.5 µM), inactives show at the highest dose activity change, negative = inhibition, actives largely listed as inhibitors; Vaccinia virus mCherry reporter infection, fluorescence; hit rate 0.63% among 310,000; AID 720579; calls by dose curve; tested in A549 cells; note: % is set by controls: 0 for no effect and ±100 for the full control effect; nearly all actives have a fitted effect of over 35% in size
NS1 function inh = influenza NS1 inhibition. hit rate 0.4% among 270,000. Potency, µM (titrated, usually from 46.1 µM), for inactives: at the highest dose activity, positive = more growth; calls by dose curve; note: actives are rising curves; nearly all actives have a fitted effect of over 50% in size
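Compounds were scored for reversing the slow growth caused by influenza A NS1 in S. cerevisiae, measured by optical density at 600 nm. Assay medium contained 2% galactose at pH 6.0; NS1-free yeast of the same strain were the positive control.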
Numbers without * were called inactive; i = inactive; ? = inconclusive; / = no result shown; ! = a repeat was not active; [ ] = another dose, or the depositor's remark. Unless noted, calls come from the whole dose curve; as a rule, active = well fitted inhibition curve with a large enough effect; inconclusive = small, poorly fitted or top-dose-only effect, or another doubt; inactive = no such curve, though single readings can be large or run the other way. Potency is the fitted concentration of half-maximal effect.

SMILES	Pf growth 96h	Pf growth 48h	Vaccinia Venus	HCV inh	VACV mCherry inh	NS1 function inh
CN(C)c1cccc(C(=O)NNC(=O)NC2CCCCC2)c1	6.57µM*	-2.0%	-1.6%	2.8%	-12.2%	-6.3%
CSc1ccc(C(=O)c2[nH]c(=O)[nH]c2C)cc1	?	-11.9%	-7.4%	6.31µM*!	-9.8%	3.1%
CN(Cc1ccccc1)C(=O)COC(=O)c1ccccc1SCC(=O)N1CCCC1	48.2%	-7.1%	-5.9%	5.3%	-17.7%	/
CCN(CC)c1ccc(C(=O)N/N=C/c2ccccc2OC(F)F)cc1	?	10.4µM*	/	11.2µM*	/	/
CS(=O)(=O)N(Cc1ccccc1)c1ccc(C(=O)N2CCN(c3cccc(Cl)c3)CC2)cc1	/	?	/	8.91µM*	/	13.5%
COc1cccc(CN(C)C(=O)C2CCC(=O)N(Cc3cccc(F)c3)C2)c1 (stereo not drawn)	?	-9.2%	-10.3%	20.2%	-12.7%	8.0%
CCCc1ccc(C(=O)NC(=O)c2ccccc2O)cc1	0.37µM*	0.0657µM*	-1.6%[7.34 µM]	?	i[7.34 µM]	-83.5%
COc1cc(C(=O)O)cc(OC)c1OCc1cc(C(=O)O)oc1C	-11.1%	7.4%	-8.4%	17.3%	/	4.4%
O=C(NN(C(=O)C1CC1)c1nc2ccccc2s1)C1CC1	4.15µM*	27.1%	/	10.1%	/	?
Cc1ccccc1-c1cc(C(=O)NCc2cccc(C(F)(F)F)c2)nn1CC1CC(c2cccc([N+](=O)[O-])c2)=NO1 (stereo not drawn)	6.57µM*	3.7µM*	-19.2%	-29.6%	-15.7%	/
CN(CC1COc2ccccc2O1)c1nc(-c2cccnc2)nc2ccccc12 (stereo not drawn)	?	?	-15.3%	11.2µM*	?	-65.8%
O=C(Nc1nccs1)c1c(O)c2cccc3c2n(c1=O)CCC3	-8.1%	1.5%	/	/	/	-13.9%
Cc1cc(NC(=O)c2cc(-c3ccc(C)s3)nc3ccccc23)no1	11.7µM*	/	-2.1%	-23.4%	i	6.5%
CC(NC(=O)OCc1ccccc1)C(=O)OCN1C(=O)c2ccccc2C1=O (stereo not drawn)	11.7µM*	13.3%	-9.5%	-6.2%	i	-97.1%
Cc1ccc(Sc2ncccc2C(=O)NCC(c2ccc(F)cc2)N2CCOCC2)cc1C (stereo not drawn)	?	11.7µM*	-18.3%	-6.0%	-23.5%	/
Cc1onc(-c2ccccc2)c1-c1ccnn1S(=O)(=O)c1ccc(Cl)cc1	3.29µM*	?	0.3%	-23.6%	-5.6%	-3.1%
CCC(C)N(C(=O)Cn1nnc2ccccc21)C(C(=O)Nc1ccc(F)cc1)c1cccc(OC)c1 (stereo not drawn)	10.4µM*	?	-17.3%	28.1%	-21.3%	?
Cc1cccc(NC(=O)c2ccc(Cl)c(S(=O)(=O)N3CCCCCC3)c2)n1	?	?	-4.3%	-13.1%	-12.0%	/
CC(C)CCN(C(=O)Nc1ccc(Cl)cc1)C1CCN(C(C)C)CC1	?	13.1µM*	-15.7%	?	-1.8%	/
CSc1nc2c(c(=O)n1-c1ccc(C)cc1)SCC2	-3.7%	9.28µM*	/	-8.8%	/	-4.8%
Cc1ccc(S(=O)(=O)NC(C)C(=O)Nc2ccc3c(c2)OCO3)cc1 (stereo not drawn)	27.0%	?	-9.1%	4.6%	-9.2%	?
CCc1cc(C(=O)N2CCCC(C(=O)c3ccc(C(F)(F)F)cc3)C2)n(C)n1 (stereo not drawn)	-5.9%	40.8%	/	?	/	-16.8%
O=C(O)CCn1cc(/C=C2/NC(=S)N(c3ccccc3)C2=O)c(-c2ccccc2)n1	3.7µM*	-13.7%	0.9%	7.1%	-8.2%	29.0%
CCN1CCN(c2ncc3c(n2)CCN(Cc2ccc(OC(C)C)cc2)C3)CC1	/	/	-15.4%	/	-13.2%	/
COc1cccc(/C=N/NC(=S)Nc2cccc(S(=O)(=O)N(C)C)c2)c1	2.6%	?	/	-23.2%	/	10.2%
SMILES	Pf growth 96h	Pf growth 48h	Vaccinia Venus	HCV inh	VACV mCherry inh	NS1 function inh
Cc1ccccc1NC(=O)c1cc2ccccc2o1	10.4µM*	179.4%	5.0%	4.3%	-2.3%	-17.1%
CCCC(C)C(=O)Nc1ncc(S(=O)(=O)c2ccc([N+](=O)[O-])cc2)s1 (stereo not drawn)	?	1.65µM*	?	?	2.51µM*	6.7%
CCCCC(=O)NC(=S)NNC(=O)CCc1ccccc1	2.8%	?	14.1%[7.34 µM]	-0.7%	3.9%[7.34 µM]	-5.2%
O=C(CSc1nnc2c(n1)[nH]c1ccc(F)cc12)Nc1ccccc1F	-10.0%	-10.1%	-15.7%	2.8%	i	-0.2%
CCOCCn1c(SCc2ccccc2)nc2c1c(=O)[nH]c(=O)n2C	-9.7%	?	-7.1%	0.4%	8.8%	-0.7%
Cc1ccc(C2c3[nH]c4ccccc4c3C[C@H]3C(=O)N(c4ccccc4C(=O)N4CCC[C@H]4C(=O)O)C(=O)N23)cc1 (stereo partly drawn)	10.4µM*	?	5.8%	27.7%	1.5%	15.1%
CC(C)OC(=O)C(C(=O)C(F)(F)F)c1cc(NS(=O)(=O)c2ccc3c4c(cccc24)C(=O)N3)ccc1O (stereo not drawn)	/	/	-2.0%	/	-8.9%	/
Fc1ccccc1Cc1nnc2n1N=C(c1ccc(Cl)cc1)CS2	23.2%	/	6.2%	8.3%	/	4.1%
CCN(CCCNC(=O)c1cc2c(=O)n(CC)c3ccccc3c2s1)c1cccc(C)c1	/	/	-15.2%	/	-16.4%	/
O=C(Nc1ccccc1)c1ccc(S(=O)(=O)NCc2cccnc2)cc1	16.1%	-12.6%	-7.8%	8.91µM*	-25.4%	4.0%
CCc1ccc(N2CC(C)Cn3c2nc2c3c(=O)[nH]c(=O)n2C)cc1 (stereo not drawn)	2.94µM*	7.38µM*	?	25.1µM*	?	7.0%
Nc1nc(C(F)(F)F)cc(=O)[nH]1	9.9%	36.1%	/	-7.3%	/	-3.3%
Nc1ncnc2c(C3OC(CO)C(O)C3O)scc12 (stereo not drawn)	/	/	0.355µM*	?	?	/
Cc1ccc(S(=O)(=O)CC(=O)Nc2sc3c(c2C(N)=O)CCCC3)cc1	/	/	-8.0%	/	i	/
COc1cccc(NC(=O)N2CCC(C(=O)Nc3ccc(C)cc3C)CC2)c1	18.4%	-5.6%	/	-5.6%	/	-17.1%
O=C(NC1CCCC1)C(c1ccc(N2CCOCC2)cc1)N(Cc1ccco1)C(=O)c1ccco1 (stereo not drawn)	/	?	0.2%	6.9%	/	-1.1%
COc1ccc(-c2csc(NC(=O)C3CSC4(C)CCC(=O)N34)n2)cc1OC (stereo not drawn)	0.0%	-16.4%	-18.3%	?	-16.0%	/
COc1ccc(OC)c2sc(N3CCN(C(=O)c4ccc5ncsc5c4)CC3)nc12	?	11.7µM*	-1.6%	?	-6.6%	/
CC(=O)O[C@H]1CC[C@H]2[C@@H]3CCC4=CC(=O)CCC4=C3C=C[C@]12C	?	-5.1%	/	/	/	/
COc1ccccc1CCN1CCCC(CN(C)C(=O)c2ccco2)C1 (stereo not drawn)	-1.4%	-6.7%	/	-25.6%	/	5.7%
